The nature of test [1]: Nuclear factor erythroid 2-related factor 2/antioxidant responsive element (Nrf2/ARE) small molecule agonists: qHTS cell viability counter screen in human keratinocytes (AID 1919968; active = well fitted curve in the direction sought with a large enough effect in the repeat runs; an effect the other way counts as inactive or inconclusive; note: nearly all actives have a fitted effect of over 55% in size; note: potency is the fitted concentration of half-maximal effect). Put shortly:
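Cytotoxicity was multiplexed with the Nrf2/ARE luciferase assay in the same wells. Stably transfected HaCaT keratinocytes were treated with test compounds for 23 h at 37 C. Cell viability was then measured by CellTiter-Fluor fluorescence.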
A general note: Quantitative high-throughput screening tests each substance at several concentrations.

A short description of test [2]: Nuclear factor erythroid 2-related factor 2/antioxidant responsive element (Nrf2/ARE) small molecule agonists: luciferase reporter gene qHTS assay in human keratinocytes (AID 1919969). Note: nearly all actives have a fitted effect of over 35% in size. Note: potency is the fitted concentration of half-maximal effect.
Test [3] addresses Gonadotropin-releasing hormone receptor (Homo sapiens) (UniProt P30968). The experiment in a line: Human gonadotropin-releasing hormone receptor (GnRHR) small molecule agonists, calcium flux assay in GnRHR-HEK293 cells (AID 1920063). Note: nearly all actives have a fitted effect of over 35% in size. An outline of the steps: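 Agonist activity was measured as intracellular calcium flux in HEK293 cells engineered to stably express human GnRHR. After dye loading for 1 hour at 37 C, compounds in DMSO were added and fluorescence was followed for 3 minutes.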
Background: Calcium flux is commonly read through the fluorescence of an indicator in the cells.

In test [4] the target is KiSS-1 receptor (Homo sapiens) (UniProt Q969F8). Briefly: Human kisspeptin (KISS1R) small molecule agonists, calcium flux assay in KISS1R-HEK293 cells (AID 1920064; active = well fitted curve in the direction sought with a large enough effect in the repeat runs; an effect the other way counts as inactive or inconclusive). Put shortly:
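Agonist activity is monitored as intracellular calcium rise in engineered HEK293 cells carrying human KISS1R. Cells are dye-loaded for 1 h at 37 C before compound addition, and fluorescence is recorded for 3 min.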

A short description of test [5]: G protein-coupled receptor (GPCR) small molecule agonists, calcium flux assay: HEK293 wild type cell line counter screen (AID 1920065). An outline of the steps:
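Seed cells, incubate 18 h (37 C, 5% CO2); add calcium dye, 1 h at 37 C; pin-transfer compounds, ATP control or DMSO; read fluorescence 480/540 nm each second for 3 min.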

Test [6] in a line: p53 small molecule agonists, cell-based qHTS assay with human liver microsomes: qHTS cell viability counter screen (AID 1963579). Note: nearly all actives have a fitted effect of over 45% in size. Note: potency is the fitted concentration of half-maximal effect. Put shortly:
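In this multiplexed counter screen, the reporter plates were subsequently treated with CellTiter-Glo so that cell viability, reflected by luminescence, could be recorded for p53RE-bla cells dosed 16 h with compounds under microsomal activation (HLM and NADPH).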

The nature of test [7]: p53 small molecule agonists, cell-based qHTS assay with rat liver microsomes: qHTS cell viability counter screen (AID 1963580). Note: nearly all actives have a fitted effect of over 45% in size. Note: potency is the fitted concentration of half-maximal effect. Put shortly: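 Luminescent ATP readout (CellTiter-Glo, 30 min at room temperature) reports viability of p53RE-bla HCT-116 cells after 16 h at 37 C with test compounds under metabolic activation by rat liver microsomes and NADPH at 0.5 mg/mL final each.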

The nature of test [8]: p53 small molecule agonists, cell-based qHTS assay: qHTS cell viability counter screen (AID 1963581). Note: nearly all actives have a fitted effect of over 45% in size. Note: potency is the fitted concentration of half-maximal effect. An outline of the steps: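 Viability was counter-screened in parallel with the p53 agonist reporter by measuring intracellular ATP luminescence in the same HCT-116 p53RE-bla wells after 16 h compound treatment at 37 C.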
Test [9] in a line: p53 small molecule agonists, cell-based qHTS assay (AID 1963582; active = well fitted activation curve with a large enough effect in the signal ratio in the repeat runs, not every such curve was filed as active; the % refers to the signal ratio). Put shortly:
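Cells carrying a p53-responsive bla reporter are treated with test compounds for 16 h at 37 C; beta-lactamase activity is then detected with LiveBLAzer B/G FRET substrate after 2 h at room temperature.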

Test [10] deals with 5-hydroxytryptamine receptor 2A (Homo sapiens) (UniProt P28223). The experiment in a line: 5-hydroxytryptamine receptor 2A (HTR2A) small molecule antagonists, cell-based qHTS assay (AID 1963586). Note: nearly all actives have a fitted effect of over 45% in size. Put shortly:
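CHO cells stably expressing human HTR2A were plated for 18 h at 37 C, then loaded with calcium dye for 1 h. Compounds were preincubated 5 min at room temperature before DOI (4 nM solution) was added. Kinetic fluorescence was read for 3 min.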

For test [11] the target is unchanged. The experiment in a line: 5-hydroxytryptamine receptor 2A (HTR2A) small molecule agonists, cell-based qHTS assay (AID 1963587). Note: nearly all actives have a fitted effect of over 30% in size. Note: potency is the fitted concentration of half-maximal effect. An outline of the steps:
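HTR2A-CHO cells, plated 18 h at 37 C/5% CO2, dye-loaded 1 h at 37 C; compounds in DMSO added by pin tool (agonist mode). Intracellular calcium flux read as kinetic fluorescence on FDSS over 2 min at 1 s intervals.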

For test [12], the target named is Muscarinic acetylcholine receptor M1 (Homo sapiens) (UniProt P11229). The experiment in a line: Cholinergic receptor muscarinic 1 (CHRM1) small molecule antagonists, cell-based qHTS assay (AID 1963588). Note: nearly all actives have a fitted effect of over 40% in size. An outline of the steps: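 Compounds were tested at 15 concentrations in three independent runs. Dye-loaded CHRM1-CHO cells were exposed 5 min at room temperature before stimulation by acetylcholine added at 50nM. Intracellular calcium was read kinetically on FDSS for 3 min.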

Test [13] shares this target. Briefly: Cholinergic receptor muscarinic 1 (CHRM1) small molecule agonists, cell-based qHTS assay (AID 1963589). Note: nearly all actives have a fitted effect of over 35% in size. An outline of the steps: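 Cells were plated and incubated 18 h at 37 C/5% CO2, loaded with calcium dye for 1 h at 37 C, then treated with compounds in DMSO. Fluorescence was recorded kinetically at 1 sec intervals.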
Test [14] has as its target Beta-2 adrenergic receptor (Homo sapiens) (UniProt P07550). The experiment in a line: Adrenergic beta2 receptor (ADRB2) small molecule antagonists, cell-based qHTS assay (AID 1963592). Note: nearly all actives have a fitted effect of over 50% in size. Note: potency is the fitted concentration of half-maximal effect. An outline of the steps:
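Assay format: CHO-ADRB2 cells, 18-20hr seeding at 37C/5% CO2, then compound plus 1nM isoproterenol agonist mix for 0.5hr RT. Homogeneous time-resolved fluorescence cAMP detection after 1hr, expressed as 665/615 nm ratio.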

Test [15] addresses D(2) dopamine receptor (Homo sapiens) (UniProt P14416). Briefly: Dopamine D2 receptor (DRD2) small molecule agonists, cell-based qHTS assay (AID 1963594). Note: nearly all actives have a fitted effect of over 35% in size. Put shortly:
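HEK293 cells stably expressing DRD2 were cultured 24 h at 37 C, then given Ro20-1724 (0.1 mM final) and compounds for 10 min at room temperature. NKH477 (200nM) was then added for 30 min. cAMP was read by HTRF.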

Test [16] has the same target. The experiment in a line: Dopamine D2 receptor (DRD2) small molecule antagonists, cell-based qHTS assay (AID 1963595; active = well fitted inhibition curve with a large enough effect in the signal ratio in the repeat runs, with a control signal flat; the % refers to the signal ratio; note: potency is the fitted concentration of half-maximal effect). An outline of the steps: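 Stable D2 receptor HEK293 line, 24 h after seeding. Compound preincubated 10 min, then quinpirole (12 nM) with forskolin analogue NKH477 (200 nM), 30 min, room temperature. Detection by time-resolved FRET of cAMP.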
The nature of test [17]: cAMP Responsive Elements (CRE) small molecule agonists, cell-based qHTS assay (AID 1963590). Put shortly:
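Cells carrying a CRE-driven beta-lactamase reporter (HEK 293T) are seeded, incubated overnight (18 h), and treated with test compounds for 3 h at 37 C; reporter activity is then detected with a FRET substrate after 2 h at room temperature.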

The nature of test [18]: cAMP Responsive Elements (CRE) small molecule antagonists, cell-based qHTS assay (AID 1963591; active = well fitted inhibition curve with a large enough effect in the signal ratio in the repeat runs, not every such curve was filed as active; the % refers to the signal ratio). An outline of the steps:
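Cells (CRE-bla HEK 293T, DMEM with 10% dialyzed FBS and 25 mM HEPES) are seeded and incubated 18 h. Compounds are added with NKH477 agonist at 0.25 uM final for 3 h, then FRET substrate for 2 h.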

For test [19], the target named is Beta-2 adrenergic receptor (Homo sapiens) (UniProt P07550). Briefly: Adrenergic beta2 receptor (ADRB2) small molecule agonists, cell-based qHTS assay (AID 1963593).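 Note: CHO cells stably overexpressing human ADRB2.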 An outline of the steps: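 CHO cells stably over-expressing ADRB2 were plated overnight at 37C, then dosed with compounds plus a stimulation mix containing 100uM IBMX and 25uM Ro-20-1724 for 0.5hr at room temperature. cAMP was measured by HTRF competition, 1hr.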

Each structure is given as a SMILES string. Several values for one entry are separate records, joined by “and”; a condition that tells them apart may be missing. Identical values can stand only once. Inconclusive results are not listed. Some structures have more than one record in an assay (separate samples or runs), and their calls can disagree. Activity calls are given as the source filed them. Unless noted, calls come from the whole dose curve.

Sequence of Gonadotropin-releasing hormone receptor (Homo sapiens) (P30968 whole entry, looked up): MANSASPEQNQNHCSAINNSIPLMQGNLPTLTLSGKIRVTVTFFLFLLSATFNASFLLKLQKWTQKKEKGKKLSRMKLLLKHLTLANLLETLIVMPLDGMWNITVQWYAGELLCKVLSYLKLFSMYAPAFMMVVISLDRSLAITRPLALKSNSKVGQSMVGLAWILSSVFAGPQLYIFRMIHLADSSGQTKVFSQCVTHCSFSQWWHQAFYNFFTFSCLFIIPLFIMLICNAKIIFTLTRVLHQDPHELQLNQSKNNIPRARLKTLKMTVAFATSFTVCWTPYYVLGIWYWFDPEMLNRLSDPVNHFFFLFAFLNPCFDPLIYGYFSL
Sequence of Beta-2 adrenergic receptor (Homo sapiens) (P07550 whole entry, looked up): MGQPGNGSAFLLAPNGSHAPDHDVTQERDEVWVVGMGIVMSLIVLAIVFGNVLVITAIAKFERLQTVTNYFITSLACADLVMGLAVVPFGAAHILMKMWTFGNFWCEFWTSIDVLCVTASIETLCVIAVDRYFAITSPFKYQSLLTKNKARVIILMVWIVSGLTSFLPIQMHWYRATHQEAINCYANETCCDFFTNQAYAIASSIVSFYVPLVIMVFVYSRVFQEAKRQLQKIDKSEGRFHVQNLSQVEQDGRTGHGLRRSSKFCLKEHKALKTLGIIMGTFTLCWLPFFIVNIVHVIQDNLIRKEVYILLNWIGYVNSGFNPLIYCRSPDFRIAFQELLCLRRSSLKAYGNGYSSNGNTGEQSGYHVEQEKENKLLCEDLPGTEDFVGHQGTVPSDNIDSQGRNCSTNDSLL
Sequence of D(2) dopamine receptor (Homo sapiens) (P14416 whole entry, looked up): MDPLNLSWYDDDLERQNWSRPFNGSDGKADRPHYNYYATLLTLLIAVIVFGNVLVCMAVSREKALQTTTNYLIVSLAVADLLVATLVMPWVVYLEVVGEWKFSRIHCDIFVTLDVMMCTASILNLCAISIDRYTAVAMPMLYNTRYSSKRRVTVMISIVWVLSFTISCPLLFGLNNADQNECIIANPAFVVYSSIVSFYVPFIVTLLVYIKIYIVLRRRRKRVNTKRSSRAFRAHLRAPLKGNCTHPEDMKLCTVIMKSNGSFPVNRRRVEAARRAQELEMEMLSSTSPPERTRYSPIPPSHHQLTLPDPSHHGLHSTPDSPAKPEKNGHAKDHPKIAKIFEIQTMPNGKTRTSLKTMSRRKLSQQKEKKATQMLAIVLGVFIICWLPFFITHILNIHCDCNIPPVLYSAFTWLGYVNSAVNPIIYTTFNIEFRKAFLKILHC
Sequence of KiSS-1 receptor (Homo sapiens) (Q969F8 whole entry, looked up): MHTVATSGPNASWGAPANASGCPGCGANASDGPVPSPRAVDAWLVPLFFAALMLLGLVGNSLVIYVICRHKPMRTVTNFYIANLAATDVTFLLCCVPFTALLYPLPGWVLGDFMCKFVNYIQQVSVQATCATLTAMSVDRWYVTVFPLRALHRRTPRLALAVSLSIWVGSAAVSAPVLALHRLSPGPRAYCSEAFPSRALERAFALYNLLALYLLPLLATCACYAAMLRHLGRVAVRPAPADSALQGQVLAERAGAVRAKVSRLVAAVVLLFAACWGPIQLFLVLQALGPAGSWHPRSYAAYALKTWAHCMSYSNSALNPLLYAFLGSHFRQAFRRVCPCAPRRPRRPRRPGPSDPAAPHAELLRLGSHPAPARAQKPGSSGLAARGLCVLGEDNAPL
Sequence of Muscarinic acetylcholine receptor M1 (Homo sapiens) (P11229 whole entry, looked up): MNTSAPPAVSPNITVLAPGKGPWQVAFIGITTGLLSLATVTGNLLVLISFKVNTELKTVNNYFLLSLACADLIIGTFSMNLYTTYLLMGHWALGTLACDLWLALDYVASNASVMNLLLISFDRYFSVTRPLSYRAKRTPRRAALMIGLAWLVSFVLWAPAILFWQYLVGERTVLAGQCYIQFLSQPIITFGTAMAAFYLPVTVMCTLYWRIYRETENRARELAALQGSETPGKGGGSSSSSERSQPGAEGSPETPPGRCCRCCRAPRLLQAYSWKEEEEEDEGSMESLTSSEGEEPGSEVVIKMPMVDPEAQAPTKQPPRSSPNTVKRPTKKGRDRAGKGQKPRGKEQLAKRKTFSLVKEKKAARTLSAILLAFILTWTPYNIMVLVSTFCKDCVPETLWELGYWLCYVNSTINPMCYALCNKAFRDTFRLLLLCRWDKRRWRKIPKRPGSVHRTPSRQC
Sequence of 5-hydroxytryptamine receptor 2A (Homo sapiens) (P28223 whole entry, looked up): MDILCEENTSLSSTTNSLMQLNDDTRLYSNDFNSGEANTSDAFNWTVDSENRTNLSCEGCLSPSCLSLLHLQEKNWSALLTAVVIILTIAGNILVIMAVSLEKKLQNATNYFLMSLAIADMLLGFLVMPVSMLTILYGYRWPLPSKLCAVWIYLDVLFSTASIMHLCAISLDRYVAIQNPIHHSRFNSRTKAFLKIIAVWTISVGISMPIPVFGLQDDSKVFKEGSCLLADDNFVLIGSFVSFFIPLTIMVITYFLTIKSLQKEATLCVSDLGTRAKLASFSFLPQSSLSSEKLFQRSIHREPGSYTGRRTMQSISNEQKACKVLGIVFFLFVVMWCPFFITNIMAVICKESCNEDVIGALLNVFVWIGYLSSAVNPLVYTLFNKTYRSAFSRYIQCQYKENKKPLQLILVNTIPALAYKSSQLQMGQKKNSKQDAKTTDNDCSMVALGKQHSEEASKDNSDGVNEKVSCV

Turning to `Oc1cc(Cl)ccc1Oc1ccc(Cl)cc1Cl`, the Potency in test [1] was 22.2 µM (active) and 29.8 µM (active); in [6], 16.6 µM (active) and inactive; in test [7], 37.2 µM (active) and inactive; in [8], 26.3 µM (active); in test [11] it was 35.5 µM (active); in test [14] it was 52.6 µM (active). For the same compound, the Potency in test [16] was 55.8 µM (active). Moreover, the Potency entry in [2], in test [3], in [4], in test [5], in test [9] and in test [10] was “inactive” in each case. In addition, the Potency entry in test [12], in test [13] and in test [15] was “inactive” in each case.
In the case of `CCOP(=S)(OCC)Oc1ccc2c(C)c(Cl)c(=O)oc2c1`, the Potency result in test [1], in test [3], in test [4], in [5], in test [6] and in test [8] was “inactive” in each case. The Potency entry in [10], in test [11], in [12], in test [13], in test [14] and in test [15] was “inactive” each time. The Potency entry in [16] is “inactive”. In [2], the Potency entry is “inactive and 10.6 µM (active)”.
With `CCOP(=S)(OCC)Oc1cnc2ccccc2n1`, the Potency result in test [1], in test [2], in test [3], in test [4], in [5] and in [6] was “inactive” throughout. Also, the Potency entry in [7], in test [8], in [9], in test [10], in test [11] and in test [12] was “inactive” throughout. The Potency result in test [13], in test [17], in test [18], in [14], in test [19] and in test [16] was “inactive” throughout.
Take `C=CCc1ccc(OC)cc1`: the Potency result in test [1], in test [2], in test [3], in test [4], in [5] and in test [6] was “inactive” throughout. In addition, the Potency entry in test [7], in test [8], in test [10], in [11], in test [12] and in test [13] was “inactive” in each case. For the same compound, the Potency result in test [17], in test [18], in test [14] and in test [15] was “inactive” in each case.
On to `CC1(C)Cc2cccc(O)c2O1`, for which the Potency result in test [1], in test [2], in test [3], in test [4], in test [5] and in [6] was “inactive” in each case. Moreover, the Potency entry in [7], in [8], in test [10], in [11], in test [12] and in [13] was “inactive” each time. Moreover, the Potency result in test [17], in [18], in test [14], in [15] and in test [16] was “inactive” each time.
With `O=S(=O)(Oc1ccc(Cl)cc1)c1ccc(Cl)cc1`, the Potency entry in test [1], in test [3], in test [4], in test [5], in [6] and in test [7] was “inactive” in each case. The Potency result in [8], in test [10], in [11], in [12], in test [13] and in test [17] was “inactive” throughout. Further, the Potency entry in [18], in test [14] and in [19] was “inactive” each time. Moreover, the Potency in test [2] was 27.7 µM (active) and inactive.
For the compound `CNC(=O)CSP(=S)(OC)OC`, the Potency entry in test [1], in [2], in [3], in test [4], in test [5] and in test [6] was “inactive” each time. For the same compound, the Potency result in test [7], in [8], in test [10], in [11], in test [12] and in [13] was “inactive” throughout. Further, the Potency result in test [17], in test [18], in [14], in test [19], in test [15] and in test [16] was “inactive” in each case.
In the case of `CC(C)C#N`, the Potency entry in test [1], in [2], in test [3], in [4], in [5] and in test [6] was “inactive” throughout. Further, the Potency result in test [7], in test [8], in [10], in [11], in test [12] and in [13] was “inactive” in each case. Further, the Potency entry in test [17], in test [18], in test [14], in test [19] and in test [16] was “inactive” each time.

(Values after PubChem BioAssay (Tox21).)
